Results on 13 compounds are retold here after PubChem BioAssay (NCATS).

SMILES strings stand for the structures. Results filed as inconclusive are left out. Calls of active or inactive are those of the source. Unless noted, calls follow the shape of the dose curve; as a rule, active = well fitted curve in the direction sought with a large enough effect; inconclusive = small, poorly fitted or top-dose-only effect, or another doubt; inactive = no such curve, though single readings can be large; an effect the other way counts as inactive or inconclusive.

Test [1] concerns the target Cytochrome P450 3A4 (Homo sapiens) (UniProt P08684). Kind of test: qHTS Assay for Inhibitors and Substrates of Cytochrome P450 3A4 (AID 884). Also: nearly all actives have a fitted effect of over 50% in size. Also: potency is read from the fitted curve at half-maximal effect. As to activity change, negative = inhibition: % is scaled to controls: 0 for no effect and ±100 for the full control effect. The procedure, abridged: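 Luminescent readout of luciferin produced by CYP3A4 (20 nM) dealkylation of Luciferin-PPXE, 25 uM (its KM). NADPH-driven reaction ran 60 min at RT after 10 min compound preincubation; data scaled to 57 uM ketoconazole as 100% inhibition.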
Background: qHTS replaces the single test concentration by a dilution series.

A short description of test [2]: qHTS Assay for Lipid Storage Modulators (AID 1519; calls by dose curve; as to activity change, negative = inhibition: % is scaled to controls: 0 for no effect and ±100 for the full control effect). Particulars: Drosophila S3 cells, BODIPY lipid droplet/cell ratio, laser cytometry, cells loaded with oleic acid; for activity change, negative = inhibition: at 57.5 µM (top of the series). The procedure, abridged:
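Cells seeded at 5,000 per well were treated with compounds over a concentration series and loaded with oleic acid (400 uM, as added). Lipid droplet fluorescence (488 nm excitation, 500-530 nm channel) was read by laser-scanning cytometry and normalized to 20 uM Triacsin C.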

For test [3], the target named is DNA dC->dU-editing enzyme APOBEC-3G (Homo sapiens) (UniProt Q9HC16). Kind of test: qHTS for inhibitors of Vif-A3G interactions: Validation (AID 588379). Also: 0% is about no effect. In outline: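 Yellow fluorescence (Ex 488, Em 500-530) of Vif-coexpressing HeLa A3G-eYFP cells, scanned by Acumen cytometer, reports blocked A3G degradation. Cells plated at 700/well overnight at 37 deg C before compound addition, then a further overnight compound incubation at 37 deg C.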

The nature of test [4]: Confirmation and Secondary Assay for Modulators of Hemoglobin Beta Chain Splicing at IVS2 654 locus (AID 910).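 Also: HeLa cells stably carrying EGFP split by mutant beta-globin IVS2-654 intron; per-well total GFP intensity by laser scanning cytometry after 2-day treatment; % of control where 0% means no effect.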 The procedure, abridged:
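Readout: per-well total peak green fluorescence (488 nm ex, 500–520 nm em) from objects 5–250 µm, reflecting correct splicing of an EGFP-654 reporter. Compounds were applied for 2 days at 37 °C to overnight-plated HeLa EGFP-654 cells; controls were DMSO and 500 nM IVS2-654 PNA.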

A short description of test [5]: Confirmation and Secondary Assay for Modulators of Hemoglobin Beta Chain Splicing at IVS2 705 locus (AID 930).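 Also: HeLa cells stably expressing the EGFP-705 splicing reporter; % of control where 0% means no effect.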 The procedure, abridged: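 Assay measures total GFP intensity per well in HeLa EGFP-705 cells after 2 days with compound; mis-splicing normally truncates EGFP, so fluorescence indicates corrected splicing.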
Test [6] addresses Ubiquitin carboxyl-terminal hydrolase 1 (Homo sapiens) (UniProt O94782). The test can be described thus: Inhibitors of USP1/UAF1: Pilot qHTS (AID 504865).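 Also: rhodamine fluorescence freed from ubiquitin-rhodamine substrate followed over time; top concentration of the series differs between compounds; % is scaled to controls: 0 for no effect and ±100 for the full control effect; nearly all actives have a fitted effect of over 35% in size.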 The procedure, abridged: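 USP1/UAF1 complex at 1 nM preincubated 15 min at room temperature with compound, then Ub-Rho substrate added at 150 nM final. Fluorescence (480/540 nm) read kinetically in 50 mM HEPES pH 7.8, 0.5 mM EDTA, 1 mM TCEP, 0.1 mg/ml BSA, 0.01% Tween-20.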

For test [7], the target named is Cytochrome P450 3A4 (Homo sapiens) (UniProt P08684). The test can be described thus: qHTS Assay for Activators of Cytochrome P450 3A4 (AID 885). Also: nearly all actives have a fitted effect of over 65% in size. The procedure, abridged:
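Luminescent readout of luciferin formed from 25 uM Luciferin-PPXE (KM level) by 20 nM CYP3A4 in 200 mM KPO4, with 60 min NADPH-driven reaction at room temperature after 10 min compound exposure. Ketoconazole (57 uM) defined 100% inhibition.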

Where [8] appears, read: measured here: cell count channel max response.
Where [9] appears, read: measured here: lipid channel max response.

Ubiquitin carboxyl-terminal hydrolase 1 (Homo sapiens), sequence (O94782 whole entry, looked up): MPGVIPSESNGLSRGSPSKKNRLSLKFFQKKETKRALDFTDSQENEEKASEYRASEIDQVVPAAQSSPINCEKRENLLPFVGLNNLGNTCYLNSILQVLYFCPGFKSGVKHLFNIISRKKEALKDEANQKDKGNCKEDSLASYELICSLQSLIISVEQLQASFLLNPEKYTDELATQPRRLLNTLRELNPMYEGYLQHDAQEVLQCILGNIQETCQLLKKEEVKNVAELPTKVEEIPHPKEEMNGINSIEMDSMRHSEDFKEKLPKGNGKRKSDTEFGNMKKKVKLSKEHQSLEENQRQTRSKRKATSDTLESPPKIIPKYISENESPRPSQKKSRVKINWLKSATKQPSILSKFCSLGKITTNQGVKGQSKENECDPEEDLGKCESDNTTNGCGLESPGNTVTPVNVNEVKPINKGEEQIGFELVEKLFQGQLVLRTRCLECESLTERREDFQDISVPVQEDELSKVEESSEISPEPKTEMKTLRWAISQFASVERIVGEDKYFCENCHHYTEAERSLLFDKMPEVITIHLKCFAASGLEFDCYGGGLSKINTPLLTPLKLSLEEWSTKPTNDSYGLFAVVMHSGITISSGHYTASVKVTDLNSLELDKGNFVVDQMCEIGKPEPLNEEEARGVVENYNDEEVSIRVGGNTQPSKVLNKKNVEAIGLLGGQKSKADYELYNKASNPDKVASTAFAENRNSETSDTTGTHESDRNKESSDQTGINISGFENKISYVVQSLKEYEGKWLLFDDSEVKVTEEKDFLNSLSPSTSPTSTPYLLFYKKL
DNA dC->dU-editing enzyme APOBEC-3G (Homo sapiens), sequence (Q9HC16 whole entry, looked up): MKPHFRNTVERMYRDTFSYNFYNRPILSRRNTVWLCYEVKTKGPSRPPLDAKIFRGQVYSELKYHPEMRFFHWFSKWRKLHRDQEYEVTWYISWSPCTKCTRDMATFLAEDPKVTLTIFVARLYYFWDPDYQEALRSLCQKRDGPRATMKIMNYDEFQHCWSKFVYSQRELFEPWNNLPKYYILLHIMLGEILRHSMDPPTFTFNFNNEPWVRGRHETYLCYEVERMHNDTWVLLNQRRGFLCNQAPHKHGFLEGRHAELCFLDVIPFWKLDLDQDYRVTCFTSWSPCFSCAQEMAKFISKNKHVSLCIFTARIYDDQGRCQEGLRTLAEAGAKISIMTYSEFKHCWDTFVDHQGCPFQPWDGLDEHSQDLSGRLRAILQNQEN
Cytochrome P450 3A4 (Homo sapiens), sequence (P08684 whole entry, looked up): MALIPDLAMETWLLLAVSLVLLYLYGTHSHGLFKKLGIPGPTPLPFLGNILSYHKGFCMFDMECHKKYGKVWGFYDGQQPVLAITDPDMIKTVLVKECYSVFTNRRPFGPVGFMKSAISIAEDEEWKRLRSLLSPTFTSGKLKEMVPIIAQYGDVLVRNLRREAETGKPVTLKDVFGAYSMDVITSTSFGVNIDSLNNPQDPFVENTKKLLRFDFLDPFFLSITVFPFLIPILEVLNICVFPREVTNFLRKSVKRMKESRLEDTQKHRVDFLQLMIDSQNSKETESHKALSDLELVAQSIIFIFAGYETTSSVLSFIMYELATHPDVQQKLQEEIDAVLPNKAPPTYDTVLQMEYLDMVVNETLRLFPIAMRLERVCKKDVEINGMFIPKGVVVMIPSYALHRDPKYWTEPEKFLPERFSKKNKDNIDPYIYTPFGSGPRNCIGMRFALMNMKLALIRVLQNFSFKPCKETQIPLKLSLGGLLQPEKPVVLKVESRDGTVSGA

`COc1ccc(C2CC(=O)c3c(O)cc(OC4OC(COC5OC(C)C(O)C(O)C5O)C(O)C(O)C4O)cc3O2)cc1O` (configuration not stated): in test [1], the Potency result is “inactive”. Moreover, in test [2], the activity change, negative = inhibition was -2.69% (inactive). Also, the max response in test [2] (setting [8]) is -19%; in test [2] (setting [9]), -20.2%. The compound was called inactive in test [3].
With `Nc1ncnc2[nH]c(=O)[nH]c12`, the Potency entry in test [4], in test [5] and in test [6] was “inactive” throughout. Moreover, in test [2], the activity change, negative = inhibition was 4.6% (inactive). Besides, the max response in test [2] (setting [8]) turned out to be 1.75%; in test [2] (setting [9]), 6.43%.
With `C=C1C2=CC(=O)OC(c3ccoc3)[C@]2(C)CCC1[C@]1(C)C=CC(=O)C(C)(C)C1CC(=O)OC` (some centres not stated), the Potency in test [1] was 3.98 µM (active). In addition, the Potency entry in test [7], in test [4] and in test [5] was “inactive” throughout. Also, in test [2], the activity change, negative = inhibition was -2.8% (inactive). Moreover, the figures for the max response in test [2] (setting [8]) and in test [2] (setting [9]) were 12.4% and 11.5%, respectively.
As for `O=C(O)CCC(=O)C(=O)O` (tested in a mixture with another compound), the Potency entry in test [4], in test [5] and in test [6] was “inactive” in each case. In addition, the activity change, negative = inhibition in test [2] was 3.77% (inactive). Also, the max response in test [2] (setting [8]) came out at 11.4%; in test [2] (setting [9]), 18.6%.
Take `COc1ccc2c(c1)OC/C(=C\c1ccc(OC)c(O)c1)C2=O`: in test [1], the Potency is 10 µM (active). Further, the Potency result in test [7], in test [4] and in test [5] was “inactive” each time. The activity change, negative = inhibition in test [2] was -9.54% (inactive). Moreover, the max response in test [2] (setting [8]) is 2.46%; in test [2] (setting [9]) it was -8.22%.
Regarding `C=C1C[C@@]23C[C@@]1(O)CC[C@@H]2[C@]12C=C[C@@H](O)[C@](C)(C(=O)O1)[C@@H]2[C@@H]3C(=O)O`, in test [2], the activity change, negative = inhibition was -1.64% (inactive). Also, the max response in test [2] (setting [8]) is 0.496%; in test [2] (setting [9]), 0.595%. For the same compound, in test [3], the compound was called inactive.
Turning to `Cn1nnnc1SCC1=C(C(=O)O)N2C(=O)C(NC(=O)C(O)c3ccccc3)C2SC1` (configuration not stated), the Potency entry in test [4], in test [5] and in test [6] was “inactive” throughout. The activity change, negative = inhibition in test [2] was 13.2% (inactive). Besides, the max response in test [2] (setting [8]) came to 9.16%; in test [2] (setting [9]), 26.7%.
For the compound `CC1=CC(=O)C2C(C)(C)CCC[C@@]2(C)[C@@]1(O)CCc1ccoc1` (some centres not stated), in test [1], the Potency is 15.8 µM (active). Moreover, the Potency result in test [7], in test [4] and in test [5] was “inactive” in each case. Moreover, the activity change, negative = inhibition in test [2] is -1.73% (inactive). Further, the max response in test [2] (setting [8]) worked out at 10.7%; in test [2] (setting [9]), 10.8%.
Take `CC1CC[C@@]2(C(=O)O)CCC3(C)C(=CCC4[C@]5(C)CC(O)C(O)[C@](C)(CO)C5C(O)C[C@@]43C)C2C1C` (some centres not stated): the Potency result in test [5] and in test [6] was “inactive” throughout. In addition, in test [2], the activity change, negative = inhibition is 7.29% (inactive). For the same compound, the results for the max response in test [2] (setting [8]) and in test [2] (setting [9]) were 14.9% and 28.6%, respectively.
Take `C=C1CCC2C(C)(CO)C(O)CCC2(C)C1C/C=C1\C(=O)OCC1O` (configuration not stated): the activity change, negative = inhibition in test [2] was -0.167% (inactive). Also, the max response in test [2] (setting [8]) was 24.9%; in test [2] (setting [9]), 25.5%. The result in test [3] was inactive.
Take `NC(Cc1c[nH]c2ccccc12)C(=O)NCC(=O)O` (configuration not stated): the Potency entry in test [1] was “inactive”. Besides, the activity change, negative = inhibition in test [2] is 2.26% (inactive). For the same compound, the results for the max response in test [2] (setting [8]) and in test [2] (setting [9]) were -12.4% and -10.5%, respectively. The compound was classed as inactive in test [3].
Consider `CC1(C)CCC[C@]2(C)C3CC(=O)O[C@@]3(C)CC[C@H]12` (some centres not stated), for which the Potency entry in test [7] is “inactive”. In addition, in test [2], the activity change, negative = inhibition was 5.49% (inactive). Besides, the values for the max response in test [2] (setting [8]) and in test [2] (setting [9]) were 5.53% and 11.1%, respectively. Further, the compound was called inactive in test [3].
With `O=C(O)CCCC[C@@H]1SC[C@H]2NC(=O)N[C@@H]12`, the Potency result in test [1] is “inactive”. In addition, in test [2], the activity change, negative = inhibition was 6.17% (inactive). The values for the max response in test [2] (setting [8]) and in test [2] (setting [9]) were 12.9% and 23.3%, respectively. The call in test [3] was inactive.
